Bioassay records (PubChem)
A549 viability: Nrf2 qHTS screen for inhibitors: counterscreen for cytotoxicity | hit rate 0.16% among 390,000 | A549 ARE-Fluc cells, CellTiter-Fluor viability, 18-24 h | Potency, µM (titrated, usually from 46 µM), most hits filed as inhibitors | AID 504648, 2011
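A549 ARE-Fluc cells in 5% FBS OPTI-MEM, 5000 cells/well, rested 2 h then exposed to compounds in concentration-response for 18-24 h at 37 °C. Viability by CellTiter-Fluor fluorescence (Ex 405/Em 525) after 30 min; luciferase luminescence (BugLite, 15 min, RT) read afterwards.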
miR-21 act: qHTS Assay for Modulators of miRNAs and/orActivators of miR-21; HeLa miR-21 FLuc reporter, luciferase, 48 h; 340,000 tested, under 10 active; Potency, µM (doses to about 38.3 µM), actives largely listed as activators;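 further: miR-21 action dims this reporter so a rising signal means less miR-21 action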
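HeLa cells stably expressing CMV-driven firefly luciferase with a downstream miR-21 binding sequence, endogenously expressing miR-21, were treated with titrations (up to about 40uM final) for 48 hours at 37 degree Celsius. Luciferase luminescence was read after lysis.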
Nrf2 ARE act: qHTS of Nrf2 Activators; AREc32 ARE-luciferase reporter (MCF7-derived line), luminescence, 24 h; Potency, µM (top dose mostly 46.1 µM), actives largely listed as activators; hit rate 0.31% among 410,000; further: nearly all actives have a fitted effect of over 65% in size
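Quantitative high-throughput format: AREc32 reporter cells, 1000 per well, received compound by pin transfer and were incubated 24 hr at 37 deg C, 5% CO2, before Steady-Glo luminescence detection.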
Nrf2 block: Nrf2 qHTS screen for inhibitors; A549 ARE-Fluc reporter, luciferase luminescence, 18-24 h; hit rate 2.1% among 360,000; Potency, µM (highest dose often 46 µM), actives largely listed as inhibitors; further: nearly all actives have a fitted effect of over 60% in size
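Nrf2 function is reported as luminescence of an ARE-controlled luciferase in A549 cells. Compounds were tested at several concentrations, and a CellTiter-Fluor read on the same wells flagged cytotoxicity.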
ClpP mod: qHTS Assay for Activators of ClpP; ATP-dependent Clp protease proteolytic subunit (Bacillus subtilis (strain 168)), P80244; purified B. subtilis ClpP, FRET peptide cleavage, 20 min; Potency, µM (series often up to 57.5 µM); hit rate 1.9% among 340,000; AID 651965, 2013; active means well fitted falling curve with a large enough effect; inconclusive means small, poorly fitted or top-dose-only effect; inactive means no such curve, though single readings can be large or run the other way; further: the source files actives as falling curves though it sought activators and does not explain the sign; nearly all actives have a fitted effect of over 65% in size
Target sequence (P80244 whole entry, looked up): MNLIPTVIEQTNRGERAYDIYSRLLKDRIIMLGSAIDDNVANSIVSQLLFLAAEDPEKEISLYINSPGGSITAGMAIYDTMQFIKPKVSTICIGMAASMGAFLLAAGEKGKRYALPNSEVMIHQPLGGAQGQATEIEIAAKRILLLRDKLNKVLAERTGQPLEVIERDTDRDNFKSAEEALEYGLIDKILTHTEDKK
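Buffer: 100 mM Tris/HCl pH8, 100 mM KCl, 0.05% low protease BSA, 2.5% glycerol, 0.01% Tween-20. ClpP 10 microg/mL final; 20 min RT; delta FRET normalized to ADEP and DMSO controls.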
p53 reactivation: qHTS assay for re-activators of p53 using a Luc reporter. H1299 p53-A138V BP100-luciferase reporter, luminescence, 24 h. hit rate 0.063% among 320,000. Potency, µM (top dose mostly 92.2 µM), most hits filed as activators; further: nearly all actives have a fitted effect of over 45% in size
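p53-null H1299 cells stably carrying temperature-sensitive p53-A138V and a BP100-luciferase reporter were pinned with compounds (4-point, 1:5 series) and held 24 hrs at 37 deg C. Luminescence was read 10 min after detection reagent.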
Hits are given with their value; . = inactive; ? = inconclusive; / = not tested or not shown; ! = not active in a repeat. In the library only some 3.7% were active in any assay of this set; here they are far more common. Unless noted, the call rests on the fitted dose curve; in most records, active means well fitted curve in the direction sought with a large enough effect; inconclusive means small, poorly fitted or top-dose-only effect, or another doubt; inactive means no such curve, though single readings can be large; an effect the other way counts as inactive or inconclusive.

SMILES	A549 viability	miR-21 act	Nrf2 ARE act	Nrf2 block	ClpP mod	p53 reactivation
CN(C)/C=C/C(=O)c1ccc(Cl)c([N+](=O)[O-])c1	.	.	12.6µM	.	/	?
CSc1ccc(CCNC(=O)c2ccc(CS(=O)Cc3ccc(Cl)cc3)o2)cc1 (stereo not given)	.	.	.	.	.	.
CCn1c(=O)c2cc(C(=O)Nc3cc(F)ccc3F)sc2c2ccccc21	.	.	.	.	.	/
Cc1cccc(N2CCN(Cc3nnc(-c4cccc(Br)c4)o3)CC2)c1C	.	.	.	?	.	/
C=CCN1C=C/C(=C\C=C(C#N)C#N)c2ccccc21	18µM	.	.	?	/	.
Cc1ccc(CN2CCNC(=O)C2CC(=O)NCc2cc(C)n(C)n2)cc1 (stereo not given)	.	.	.	.	32µM	.
Cc1cc(C)cc(-n2ccnc2SCC(=O)Nc2ccc(C)c(Cl)c2)c1	.	.	.	/	.	/
COC(=O)c1c(NC(=O)/C=C/C(=O)O)sc(C)c1-c1ccc(C)cc1	.	.	20µM	?	/	.
COc1ccc(OC)c(-c2csc(NC(=O)Cc3ccccc3)n2)c1	.	.	.	18µM	/	.
C=CCn1c(=NC(=O)c2ccco2)sc2cc(C(=O)OC)ccc21	.	.	?	.	22.4µM	.
CC(C)CN1CC(Br)C(=O)NC1=O (stereo not given)	.	/	.	.	/	/
C=C(c1ccccc1Cl)[n+]1ccccc1	?	.	.	7.3µM	.	/
CC1CCN(c2oc(-c3ccccc3Cl)nc2C#N)CC1	.	.	.	/	28µM	?
c1ccc(CNc2ccc3ccccc3n2)nc1	.	.	.	?	28µM	.
Cc1cc(NCc2ccccn2)nc2ccccc12	.	.	.	.	?	.
N#Cc1cccc(NC(=O)Cn2nc(Cc3ccncc3)c3ccccc3c2=O)c1	.	.	.	.	.	/
COc1ccc(-n2nnnc2C2CCN(S(=O)(=O)c3cccc(Cl)c3C)CC2)cc1	.	.	.	?	.	/
CC(=O)Nc1cc(C(=O)OCC(=O)c2ccc(C)cc2)ccc1C	.	.	.	?	.	28µM
CC(=O)c1c(C)[nH]c(C(=O)OCC(=O)NCc2cccs2)c1C	.	/	.	15µM	.	?
O=C(c1cc(COc2ccc(F)cc2Cl)on1)N1C[C@H]2CC[C@H]1C2	?	.	.	?	28µM	.
Cc1ccc(C)c(CN2CCCN(Cc3ccc(F)cc3)S2(=O)=O)c1	.	.	.	.	.	/
CCOC(=O)c1cnn(-c2nc(-c3cccc(F)c3)cs2)c1C(F)(F)F	.	.	.	?	28µM	.
N#C/C(=C\c1cc(Br)c(O)c(Br)c1)c1nc2ccccc2c(=O)[nH]1	.	.	.	.	25.1µM	/
COc1ccc(C2C=C3CN(C(=O)OC(C)(C)C)S(=O)(=O)C3CC2OC(=O)c2cccc(C)c2)cc1 (stereo not given)	.	/	/	.	/	/
O=S(=O)(c1cccnc1)N1CCN(c2nc(-c3cccs3)nc3ccccc23)CC1	.	/	/	?	32µM	/
Cc1ccccc1-c1nc(C#N)c(N2CCC(C)CC2)o1	.	.	.	.	.	?
COc1ccc2c(c1)-c1c(ssc1=S)C(C)(C)N2C(=O)CSC1=NCCS1	.	.	.	?	.	.
CSc1nc2nccc(-c3ccc(Oc4ccccc4)cc3)n2n1	.	.	.	18µM	28µM	.
O=C(Cn1c(SCCOc2ccccc2Cl)nc2ccccc21)N1CCOCC1	.	.	.	.	.	/
CCNC(=O)N1c2ccc(OC)cc2C(C)=CC1(C)C	/	.	.	.	32µM	?
